Results as given in PubChem BioAssay (NCI).
This is part of a sample that, as a whole, favours compounds with a hit. Of some 83,000 tested, about 20% had one in any assay.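 In brief: 96-well plates, 48 h treatment, single concentration, percent growth endpoint.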 Unmarked numbers belong to inactive results. Active and inactive are the calls of the source. Rule for the calls: active = growth percent below 10; inactive = the rest.

Legend:
Experiment in all cases: NCI-60 one-dose screen, 48 h (100 = growth as untreated, 0 = no growth, -100 = all killed)
Conditions in all cases: 10 µM unless noted
[1] = system: NCI-H23 lung
[2] = system: NCI-H226 lung
[3] = system: NCI-H322M lung
[4] = system: HOP-62 NSCLC
[5] = system: NCI-H460 lung
[6] = system: HOP-92 NSCLC
[7] = system: NCI-H522 lung
[8] = system: A549/ATCC NSCLC
[9] = system: 786-0 renal
[10] = system: COLO 205 colon
[11] = system: DU-145 prostate
[12] = system: K-562 leukemia
[13] = system: MALME-3M melanoma
[14] = system: MDA-MB-231 breast
[15] = system: RXF 393 renal
[16] = system: SF-268 CNS
[17] = system: SF-295 CNS
[18] = system: SF-539 CNS
[19] = system: UACC-257 melanoma
[20] = system: M14 melanoma

Row | Compound | growth [1] | growth [2] | growth [3] | growth [4] | growth [5] | growth [6] | growth [7] | growth [8] | growth [9] | growth [10] | growth [11] | growth [12] | growth [13] | growth [14] | growth [15] | growth [16] | growth [17] | growth [18] | growth [19] | growth [20]
1 | O=S(=O)(O)c1cccc2cccnc12 | 100% | 107% | 122% | 101% | 112% | 102% | 97.4% | 106% | 105% | 127% | 120% | 107% | 112% | 120% | 124% | 95.1% | 109% | 109% | 103% | 106%
2 | CCC1CCC(C)NC1 (stereo not given) | 91.3% | 93.4% | 108% | 101% | 99.7% | 87.3% | 99.2% | 105% | 102% | 103% | 107% | 102% | 102% | 120% | 107% | 102% | 92.1% | 99.7% | 96% | 95.2%
3 | CN(C)c1ccc2c(N(C)C)cc(N(C)C)nc2c1 | 97.5% | 83.2% | 64.9% | 82.1% | 82.7% | 69.8% | 79.3% | 98.5% | 94.8% | 65% | 93% | 64.4% | 98.4% | 64.2% | 97.7% | 91.6% | 65.9% | 84.9% | 122% | 81.7%
4 | Nc1nc(Cl)cc(Cl)n1 | 95.9% | 101% | 99% | 85.2% | 106% | 113% | 81.9% | 81% | 103% | 96.8% | 108% | 92.3% | 90.8% | 114% | 102% | 100% | 106% | 107% | 85.5% | 96.4%
5 | O=C(CCCl)OCCOc1ccccc1 | 96.2% | 104% | 97% | 105% | 104% | 86.7% | 98.2% | 102% | 99.4% | 103% | 101% | 93.2% | 97.7% | 111% | 112% | 94.6% | 105% | 95.8% | 110% | 102%
6 | C=COC(=O)C(C)(C)C | 102% | 109% | 104% | 104% | 104% | 71.7% | 93.7% | 105% | 96.2% | 104% | 110% | 103% | 95.5% | 113% | 105% | 103% | 93.1% | 102% | 107% | 107%
7 | Cc1cc(Cc2ccccc2)c(O)c(Cc2ccccc2)c1 | 82.5% | 85.9% | 97.3% | 85.5% | 99.4% | 90% | 78% | 76.5% | 86.6% | 106% | 103% | 82.6% | 103% | 91.6% | 88.2% | 93.4% | 101% | 101% | 93.4% | 91.5%
8 | CC(c1ccccc1)N(C)C (stereo not given) | 110% | 95.3% | 92.3% | 87.9% | 107% | 111% | 98% | 106% | 104% | 103% | 119% | 28% | 141% | 99.1% | 124% | 108% | 131% | 103% | 116% | 92.1%
9 | O=C(Nc1cccc(Cl)c1)c1ccc(Cl)cc1Cl | 99.4% | 94.7% | 103% | 92.3% | 95.1% | 95.7% | 78.1% | 81.1% | 88.4% | 101% | 99.3% | 90.9% | 96.6% | 97.9% | 110% | 96.2% | 94.6% | 103% | 99.7% | 93.7%
10 | CC(=O)c1cccc(NS(=O)(=O)c2ccc(C)cc2)c1 | 83.9% | 91% | 103% | 89.9% | 102% | 74.4% | 64.4% | 100% | 89.5% | 117% | 95.1% | 27.4% | 96.9% | 83.7% | 96.3% | 89.3% | 87.6% | 74.6% | 86.6% | 60.6%
11 | OC(CBr)CCBr (stereo not given) | 105% | 110% | 101% | 97.2% | 102% | 102% | 96.5% | 90.8% | 103% | 105% | 110% | 100% | 85.6% | 104% | 109% | 104% | 94% | 96.3% | 87.8% | 104%
12 | O=C(Nc1ccccc1)c1ccco1 | 96.2% | 99.1% | 101% | 101% | 108% | 98.8% | 100% | 97.9% | 92.8% | 115% | 112% | 93.7% | 92.9% | 112% | 123% | 117% | 103% | 102% | 107% | 97%
13 | c1ccc2[nH]c(Cc3nc4ccccc4[nH]3)nc2c1 | 107% | 112% | 93.1% | 99.2% | 111% | 85% | 103% | 103% | 117% | 105% | 109% | 126% | 89% | 106% | 114% | 131% | 101% | 105% | 111% | 94.3%
14 | COc1cc(C(=O)N2CCN(c3ccccc3)CC2)c2ccccc2n1 | 21.2% | 37.3% | 44.3% | 41.1% | 8.4% (active) | 62.3% | -7.75% (active) | 25.3% | 26% | -44.9% (active) | 1.57% (active) | 16.5% | 54.6% | 5.71% (active) | -39.8% (active) | 42.9% | 7.61% (active) | -4.8% (active) | 51.1% | 0.444% (active)
15 | OCCc1ccc(Cl)cc1 | 104% | 99.9% | 101% | 95.9% | 109% | 105% | 89.8% | 88.8% | 95.6% | 109% | 109% | 99.9% | 99.5% | 96.9% | 112% | 99.9% | 94.9% | 93.9% | 86.6% | 99.2%
16 | CN(C)Cc1ccccn1 | 101% | 108% | 96.3% | 104% | 109% | 114% | 91.9% | 93.1% | 97% | 117% | 120% | 107% | 98.7% | 98.8% | 99.5% | 111% | 101% | 92.1% | 99% | 97.9%
17 | CCOC(=O)c1ccc(NC(C)=O)o1 | 105% | 95% | 108% | 86.3% | 87.2% | 103% | 95.2% | 76.2% | 105% | 106% | 111% | 84.3% | 107% | 105% | 102% | 100% | 98.5% | 105% | 80.2% | 106%
